The results in this text go back to PubChem BioAssay (EPA / NIEHS).

Inconclusive results are not listed. Calls of active or inactive are those of the source. The calls were made as follows: active = hit-call score of the fitted dose curve at least 0.9, where 1 is the maximum; inconclusive = response in the unintended direction; inactive = score below 0.9.

Test [1] deals with Sodium channel protein type 1 subunit alpha (Rattus norvegicus) (UniProt P04774). Briefly: NVS_IC_rNaCh_site2: NovaScreen (NVS) Ion Channel Assay for rat Sodium Channel, Site 2 (NaCh) (AID 2283322).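 Also: hit means loss of radioligand binding signal relative to DMSO so AC50 marks displacement.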 The gist of the method: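 Initial duplicate single-point testing at 25 uM, followed by concentration-response runs for actives. Binding of radioligand to rat forebrain membranes quantified after 1 h via filter-based radiodetection.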

In test [2] the target is rat Neonicotinoid receptor (NNR), Chrna7 (gene 25302) (UniProt Q05941). Briefly: NVS_LGIC_rNNR_BungSens: NovaScreen (NVS) Ligand-Gated Ion Channel Assay for rat Neonicotinoid receptor (NNR) (AID 2283315). The gist of the method:
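Rat cortical membrane preparation incubated 2.5 h with tritiated or iodinated radioligand and test chemical. Bound radioactivity was filtered and counted by scintillation, and displacement was analysed against DMSO.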

The target of test [3] is rat Opioid Receptor, Non-selective Sodium (Na+) Binding, Oprm1 (gene 25601) (UniProt P33535). As to the kind of experiment: NVS_GPCR_rOpiate_NonSelectiveNa: NovaScreen (NVS) G Protein-Coupled Receptor Assay for rat Opioid Receptor, Non-selective Sodium (Na+) Binding (AID 2283311). The gist of the method: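 Filtration radioligand binding on rat forebrain membrane preparations, read 1.5 h after dosing. Single-concentration 25 µM primary screen in duplicate, followed by singleton concentration series to 50 µM max for actives; DMSO baseline.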
Sequence of rat Opioid Receptor, Non-selective Sodium (Na+) Binding, Oprm1 (gene 25601) (P33535 whole entry, looked up): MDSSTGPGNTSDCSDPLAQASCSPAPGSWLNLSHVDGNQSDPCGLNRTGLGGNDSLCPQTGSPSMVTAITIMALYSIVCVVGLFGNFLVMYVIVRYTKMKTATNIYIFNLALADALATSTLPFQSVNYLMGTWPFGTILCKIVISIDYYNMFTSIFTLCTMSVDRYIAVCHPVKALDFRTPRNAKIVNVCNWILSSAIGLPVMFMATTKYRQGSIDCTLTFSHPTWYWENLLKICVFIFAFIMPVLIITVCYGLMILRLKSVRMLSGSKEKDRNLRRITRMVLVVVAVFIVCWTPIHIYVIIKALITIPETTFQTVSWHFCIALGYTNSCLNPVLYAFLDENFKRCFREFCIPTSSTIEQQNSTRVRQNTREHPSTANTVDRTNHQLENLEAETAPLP

Test [4] has as its target rat Neurokinin-3 Receptor (NK3), Tacr3 (gene 24808) (UniProt P16177). As to the kind of experiment: NVS_GPCR_rNK3: NovaScreen (NVS) G Protein-Coupled Receptor Assay for rat Neurokinin-3 Receptor (NK3) (AID 2283310). The gist of the method:
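Filter-based radioligand displacement on rat cortex membrane preparations, read by scintillation 2 h post-dose. Chemicals first tested in duplicate at 25 uM; actives followed up in concentration series with a 50 uM maximum.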

Test [5] addresses rat Vasopressin 1 Receptor (V1), Avpr1a (gene 25107) (UniProt P30560). As to the kind of experiment: NVS_GPCR_rV1: NovaScreen (NVS) G Protein-Coupled Receptor Assay for rat Vasopressin 1 Receptor (V1) (AID 2283316). The gist of the method: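 Concentration-response up to 50 uM for chemicals passing a threshold such as 30% inhibition in an initial duplicate 25 uM screen. Displacement of radioligand from rat liver membranes measured after 1.5 h by filtration and scintillation.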

Test [6] can be described thus: NVS_IC_rCaDHPRCh_L: NovaScreen (NVS) Ion Channel Assay for rat Calcium Channel, Type L, Dihydropyridine Site (CaDHPRCh_L) (AID 2283320). The gist of the method:
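Rat cortex membrane preparation; dihydropyridine-site radioligand displacement read 1 h post-dose by filtration and scintillation. Primary single-point screen 25 uM in duplicate, then concentration series to 50 uM maximum; DMSO as negative control.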

Test [7] has as its target rat Glutamate, AMPA Site (AMPA), Gria1 (gene 50592) (UniProt P19490). As to the kind of experiment: NVS_LGIC_rAMPA: NovaScreen (NVS) Ligand-Gated Ion Channel Assay for rat Glutamate, AMPA Site (AMPA) (AID 2283324). The gist of the method: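 Screening at 25 uM in duplicate preceded concentration series reaching 50 uM for qualifying compounds. Radioligand displacement on rat forebrain membranes, 1 h, filter-based scintillation readout; reduced binding relative to DMSO.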

The target in test [8] is rat Somatostatin Receptor (SST), Sstr1 (gene 25033) (UniProt P28646). As to the kind of experiment: NVS_GPCR_rSST: NovaScreen (NVS) G Protein-Coupled Receptor Assay for rat Somatostatin Receptor (SST) (AID 2283314). The gist of the method:
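Single-concentration duplicate screen (25 uM), then concentration-response up to 50 uM for chemicals passing a threshold such as 30% inhibition. Membranes came from rat forebrain. Binding was measured 1 h post-dose by filter radiodetection and scintillation, relative to DMSO.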

The subject of the next test is NCBI gene 24521. Briefly: NVS_IC_rKATPCh: NovaScreen (NVS) Ion Channel Assay for rat Potassium Channel, ATP-Sensitive (KATPCh) (AID 2283319). The gist of the method:
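Primary duplicate screen at 25 uM, then singleton concentration series to 50 uM maximum, in a rat cortex membrane radioligand displacement assay. Binding measured by filtration and scintillation 2 h post-dose; DMSO baseline.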

The target of test [9] is bovine Gamma-Aminobutyric Acid Type A Receptor BDZ, alpha 5 site (GABARa5), GABRA5 (gene 523515) (UniProt Q08E50). As to the kind of experiment: NVS_LGIC_bGABARa5: NovaScreen (NVS) Ligand-Gated Ion Channel Assay for bovine Gamma-Aminobutyric Acid Type A Receptor BDZ, alpha 5 site (GABARa5) (AID 2283323). The gist of the method:
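Tested first in duplicate at a single 25 uM, with hits re-run in concentration series to a 50 uM maximum. Bovine hippocampal membranes; specific radioligand displacement measured by filter scintillation counting 1 hr post-dose.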

As usually defined, the AC50 is the concentration at which the activity in the assay is half-maximal.

Sequence of rat Neonicotinoid receptor (NNR), Chrna7 (gene 25302) (Q05941 whole entry, looked up): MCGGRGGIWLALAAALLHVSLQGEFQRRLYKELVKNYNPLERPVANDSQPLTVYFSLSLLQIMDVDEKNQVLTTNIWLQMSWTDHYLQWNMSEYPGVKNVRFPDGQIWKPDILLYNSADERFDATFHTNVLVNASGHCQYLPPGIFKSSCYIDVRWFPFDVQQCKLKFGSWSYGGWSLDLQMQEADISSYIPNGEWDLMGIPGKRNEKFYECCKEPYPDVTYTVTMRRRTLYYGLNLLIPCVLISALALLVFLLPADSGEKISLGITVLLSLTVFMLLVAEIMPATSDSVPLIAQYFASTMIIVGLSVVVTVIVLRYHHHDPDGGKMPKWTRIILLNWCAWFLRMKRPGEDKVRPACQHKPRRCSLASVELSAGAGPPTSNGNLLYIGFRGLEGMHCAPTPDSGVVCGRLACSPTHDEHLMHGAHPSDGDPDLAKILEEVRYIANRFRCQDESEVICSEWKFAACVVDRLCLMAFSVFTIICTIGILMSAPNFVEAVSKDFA
Sequence of rat Neurokinin-3 Receptor (NK3), Tacr3 (gene 24808) (P16177 whole entry, looked up): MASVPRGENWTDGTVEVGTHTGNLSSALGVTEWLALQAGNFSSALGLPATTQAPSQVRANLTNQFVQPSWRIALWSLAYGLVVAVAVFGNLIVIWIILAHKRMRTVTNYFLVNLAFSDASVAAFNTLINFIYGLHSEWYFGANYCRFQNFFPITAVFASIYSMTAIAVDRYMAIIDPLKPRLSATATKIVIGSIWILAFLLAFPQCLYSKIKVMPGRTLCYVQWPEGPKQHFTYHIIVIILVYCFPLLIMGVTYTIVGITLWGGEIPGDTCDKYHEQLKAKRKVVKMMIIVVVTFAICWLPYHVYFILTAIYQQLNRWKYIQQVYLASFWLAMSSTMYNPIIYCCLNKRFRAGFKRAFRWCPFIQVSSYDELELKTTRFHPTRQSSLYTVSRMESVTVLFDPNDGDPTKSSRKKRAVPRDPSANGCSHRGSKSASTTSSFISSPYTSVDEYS
Sequence of rat Glutamate, AMPA Site (AMPA), Gria1 (gene 50592) (P19490 whole entry, looked up): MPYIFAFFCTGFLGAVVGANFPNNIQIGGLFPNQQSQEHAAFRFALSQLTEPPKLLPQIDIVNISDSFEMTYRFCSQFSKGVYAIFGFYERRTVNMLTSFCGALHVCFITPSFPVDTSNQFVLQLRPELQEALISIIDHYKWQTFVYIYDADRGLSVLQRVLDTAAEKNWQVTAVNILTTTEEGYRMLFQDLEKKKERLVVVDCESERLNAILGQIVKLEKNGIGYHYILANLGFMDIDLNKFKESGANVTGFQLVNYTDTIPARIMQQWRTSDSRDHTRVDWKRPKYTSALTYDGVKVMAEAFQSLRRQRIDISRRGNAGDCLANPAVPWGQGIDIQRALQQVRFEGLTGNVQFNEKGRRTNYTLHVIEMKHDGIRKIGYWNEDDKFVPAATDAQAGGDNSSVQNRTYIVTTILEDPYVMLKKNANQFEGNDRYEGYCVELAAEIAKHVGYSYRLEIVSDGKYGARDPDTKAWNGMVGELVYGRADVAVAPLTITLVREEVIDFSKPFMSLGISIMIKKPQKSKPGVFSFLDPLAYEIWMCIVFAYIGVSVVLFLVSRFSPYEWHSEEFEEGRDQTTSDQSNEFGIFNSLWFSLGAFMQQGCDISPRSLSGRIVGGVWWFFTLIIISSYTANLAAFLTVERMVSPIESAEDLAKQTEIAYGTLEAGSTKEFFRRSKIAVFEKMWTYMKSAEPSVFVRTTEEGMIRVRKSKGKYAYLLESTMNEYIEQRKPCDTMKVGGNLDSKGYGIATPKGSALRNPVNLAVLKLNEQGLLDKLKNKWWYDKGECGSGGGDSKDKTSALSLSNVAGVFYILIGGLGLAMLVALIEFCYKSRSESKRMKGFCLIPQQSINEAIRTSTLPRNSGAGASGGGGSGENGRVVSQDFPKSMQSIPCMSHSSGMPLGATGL
Sequence of rat Somatostatin Receptor (SST), Sstr1 (gene 25033) (P28646 whole entry, looked up): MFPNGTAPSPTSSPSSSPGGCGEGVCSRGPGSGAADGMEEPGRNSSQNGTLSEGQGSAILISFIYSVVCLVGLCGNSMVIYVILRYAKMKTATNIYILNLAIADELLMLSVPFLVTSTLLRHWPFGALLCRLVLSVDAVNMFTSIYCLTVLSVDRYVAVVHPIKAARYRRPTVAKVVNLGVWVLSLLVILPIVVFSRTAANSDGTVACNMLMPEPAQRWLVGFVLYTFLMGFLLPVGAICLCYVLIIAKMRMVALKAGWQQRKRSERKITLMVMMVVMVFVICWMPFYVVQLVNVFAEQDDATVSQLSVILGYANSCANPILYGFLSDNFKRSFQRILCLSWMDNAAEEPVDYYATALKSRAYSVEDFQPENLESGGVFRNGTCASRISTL
Sequence of bovine Gamma-Aminobutyric Acid Type A Receptor BDZ, alpha 5 site (GABARa5), GABRA5 (gene 523515) (Q08E50 whole entry, looked up): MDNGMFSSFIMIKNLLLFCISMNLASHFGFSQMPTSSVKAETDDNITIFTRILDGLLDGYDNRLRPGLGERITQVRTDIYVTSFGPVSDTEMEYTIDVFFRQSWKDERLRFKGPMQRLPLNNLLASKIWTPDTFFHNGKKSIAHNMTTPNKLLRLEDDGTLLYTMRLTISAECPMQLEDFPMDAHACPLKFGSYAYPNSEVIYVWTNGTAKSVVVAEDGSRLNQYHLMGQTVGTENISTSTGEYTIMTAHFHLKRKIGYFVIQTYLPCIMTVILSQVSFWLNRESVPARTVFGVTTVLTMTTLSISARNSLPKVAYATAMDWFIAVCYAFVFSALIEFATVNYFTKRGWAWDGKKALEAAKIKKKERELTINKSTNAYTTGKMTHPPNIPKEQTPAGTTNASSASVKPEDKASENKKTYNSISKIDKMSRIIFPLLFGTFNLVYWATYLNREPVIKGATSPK
Sequence of rat Vasopressin 1 Receptor (V1), Avpr1a (gene 25107) (P30560 whole entry, looked up): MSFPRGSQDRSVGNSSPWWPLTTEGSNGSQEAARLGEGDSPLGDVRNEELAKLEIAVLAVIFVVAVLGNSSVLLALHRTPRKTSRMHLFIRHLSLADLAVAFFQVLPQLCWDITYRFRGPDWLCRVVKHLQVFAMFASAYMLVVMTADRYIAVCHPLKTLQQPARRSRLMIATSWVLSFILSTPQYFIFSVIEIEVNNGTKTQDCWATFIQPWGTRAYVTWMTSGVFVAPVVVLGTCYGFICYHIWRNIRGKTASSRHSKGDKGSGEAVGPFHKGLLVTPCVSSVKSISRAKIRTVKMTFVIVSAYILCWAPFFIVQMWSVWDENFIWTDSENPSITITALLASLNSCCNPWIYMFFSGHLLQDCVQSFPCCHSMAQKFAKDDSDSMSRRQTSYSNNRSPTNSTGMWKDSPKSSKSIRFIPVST

With `CCCCCCCCCCCCCC[N+](C)(C)C`, the AC50 in test [1] was 8.44 µM (active).

For the compound `O=c1c(-c2ccc(O)cc2)coc2cc(O)ccc12`, the outcome in [2] was inactive.

With `O=C(O)Cc1cc(I)c(Oc2cc(I)c(O)c(I)c2)c(I)c1`, the compound was classed as inactive in [3] and in [1].

On to `CC#C[C@]1(O)CC[C@H]2[C@@H]3CCC4=CC(=O)CCC4=C3[C@@H](c3ccc(N(C)C)cc3)C[C@@]21C`, for which the result in test [4], in [2] and in test [5] was inactive. Moreover, the AC50 was 2.59 µM (active) in test [3] and 6.71 µM (active) in test [1].

On to `CCCOc1sc(C(=O)N2CCC(c3cc(CN)ccc3F)CC2)c(C)c1Br`, for which the AC50 in [5] is 23.2 µM (active); in [6] it was 14.7 µM (active); in test [1], 1.01 µM (active).

`Cc1cc(CCN2CCN(c3nsc4ccccc34)CC2)cc2c1NC(=O)CC2(C)C`: the outcome in [7] was inactive.

With `CC[C@H](c1ccc(O)cc1)[C@@H](CC)c1ccc(O)cc1`, the result in test [4], in [2] and in test [1] was inactive. The half-maximal activity concentration (AC50) in test [3] is 1.77 µM (active).

For the compound `COC(=O)CCCCC(=O)OC`, the compound was classed as inactive in test [7].

With `CCCOC(=O)c1ccc(O)cc1`, in [1], the AC50 is 31.2 µM (active).

In the case of `CC(=O)NC1(c2cccc(F)c2)CCN(CC[C@@]2(c3ccc(Cl)c(Cl)c3)CN(c3ccccc3)C(=O)CO2)CC1`, the AC50 in test [4] was 0.713 µM (active); in test [3], 10.5 µM (active); in [8], 9.18 µM (active); with NCBI gene 24521, 4.88 µM (active); in [6], 2.24 µM (active); in [1], 0.449 µM (active).

As to `CC[C@H](C)[C@@H](C(=O)O)n1sc2ccccc2c1=O`, the AC50 in test [3] is 3.52 µM (active). In addition, the result in [7] was inactive.

Take `ClC1=C(Cl)C(Cl)(Cl)C(Cl)=C1Cl`: the outcome in test [6] was inactive.

Regarding `CCC(=C(c1ccc(O)cc1)c1ccc(OCCN(C)C)cc1)c1ccccc1`, the AC50 in test [1] is 4.03 µM (active).

For the compound `NC(=O)N(O)[C@@H]1C=C[C@H](Oc2cccc(Oc3ccc(F)cc3)c2)C1`, the outcome in test [8], in test [1] and in test [7] was inactive.

On to `OC1CCCCC1`, for which the compound was classed as inactive in test [1].

Regarding `CCN(CC)CCNc1ccc(CNC=O)c2sc3ccc(OC)cc3c(=O)c12`, the result in test [3] was inactive. Further, the AC50 in test [2] was 29.3 µM (active); in [1], 12.7 µM (active).

For the compound `Nc1cccc2c(N)cccc12`, the half-maximal activity concentration (AC50) in [1] is 18.5 µM (active).

For `CN1CCN(c2ccccc2/C=C2\SCCN(c3ccc(Cl)c(Cl)c3)C2=O)CC1`, in test [7], the compound was classed as inactive.

Regarding `CC(C)(C)c1ccc(O)c(C(C)(C)C)c1`, the AC50 in test [8] is 10.7 µM (active).

For the compound `O=C(OCCOCCOC(=O)c1ccccc1)c1ccccc1`, the result in test [9] was inactive.

Consider `CCCCCCCC(=O)O`, for which the call in [3], in [9] and in [7] was inactive.

Consider `Cc1cc(C)c(O)c(C)c1`, for which the call in [7] was inactive.

Consider `Cc1oc(-c2ccccc2)nc1CCOc1ccc(C[C@H](Nc2ccccc2C(=O)c2ccccc2)C(=O)O)cc1`, for which the result in [4] was inactive. In addition, the half-maximal activity concentration (AC50) in test [6] and in test [1] was 25 µM (active) throughout.

In the case of `CCC(C)(C)C1CCC(O)CC1` (stereo not drawn), in test [2], the result was inactive.
